Screens deposited in PubChem by The Scripps Research Institute Molecular Screening Center.
TR-FRET SRC-2 ct: TR-FRET signal artefacts, primary screen, artefact control for PPARgamma SRC-2 agonist project, biochemical. TR-FRET ratio at 8 µM. actives 0.4% (n = 200,000). TR-FRET artefact counter-screen; active compounds read high
PPARg SRC-3 ag: PPARgamma agonists recruiting SRC-3 coactivator, primary screen, biochemical | Peroxisome proliferator-activated receptor gamma (Homo sapiens), P37231 | biochemical PPARgamma/SRC-3 coactivator recruitment assay | activation, % at 8 µM | actives 0.26% (n = 200,000); in the data active = activation above about 23%;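 note: 0% = DMSO and 100% = reference agonist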
Target sequence (P37231 whole entry, looked up): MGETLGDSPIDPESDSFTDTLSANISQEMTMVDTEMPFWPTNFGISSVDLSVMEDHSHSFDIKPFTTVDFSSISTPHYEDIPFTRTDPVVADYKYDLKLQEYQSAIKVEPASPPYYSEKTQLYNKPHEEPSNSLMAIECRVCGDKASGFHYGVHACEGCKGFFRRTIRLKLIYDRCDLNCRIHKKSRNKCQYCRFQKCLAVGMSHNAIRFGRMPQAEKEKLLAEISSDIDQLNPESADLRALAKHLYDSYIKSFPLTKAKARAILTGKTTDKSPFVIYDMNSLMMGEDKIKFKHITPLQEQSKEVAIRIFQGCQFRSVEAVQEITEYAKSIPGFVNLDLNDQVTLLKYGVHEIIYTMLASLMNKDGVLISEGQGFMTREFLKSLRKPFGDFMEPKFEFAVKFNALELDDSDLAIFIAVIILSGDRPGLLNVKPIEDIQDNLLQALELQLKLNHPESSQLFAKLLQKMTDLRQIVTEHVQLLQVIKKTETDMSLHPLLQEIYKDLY
SRC3 TRFRET art: TR-FRET detection interference compounds, artefact control for PPARgamma SRC-3 recruitment agonists, biochemical, TR-FRET ratio. TR-FRET artefact counter-screen, PPARgamma/SRC-3 format; active compounds read high. TR-FRET ratio at 8 µM. actives 0.39% (n = 99,000). AID 1048, 2008
SRC1 TRFRET art: TR-FRET detection interference compounds, primary screen, artefact control for PPARgamma SRC-1 recruitment agonists, biochemical, TR-FRET emission ratio. TR-FRET detection artefact counter-screen; active compounds read high. TR-FRET ratio at 8 µM. actives 0.34% (n = 99,000); in the data active = TR-FRET ratio above about 2300
PPARg SRC1 recr: PPARgamma agonists recruiting SRC-1 coactivator, primary screen, biochemical | AID 631, 2007 | actives 0.41% (n = 200,000) | activation, % at 8 µM | PPARgamma-SRC-1 coactivator recruitment biochemical assay | Peroxisome proliferator-activated receptor gamma (Homo sapiens), P37231; in the data active = activation above about 19%;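 note: 0% = DMSO and 100% = reference agonist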
PPARg SRC2 recr: agonists of PPARg-SRC-2 recruitment, primary screen, biochemical, HTS | Peroxisome proliferator-activated receptor gamma (Homo sapiens), P37231 | PPARgamma LBD-SRC-2 recruitment | activation, % at 8 µM | actives 0.34% (n = 200,000) | AID 1032, 2008; in the data active = activation above about 22%;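 note: 0% = vehicle and 100% = reference agonist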
An asterisk follows results filed as active; . = no result shown. A selection: hits, their analogues and other compounds. The true share with any hit is near 0.84%. Cut-off read from the data, not from the text of the source, unless noted: active = TR-FRET ratio above about 2000; inactive = the rest.

SMILES	TR-FRET SRC-2 ct	PPARg SRC-3 ag	SRC3 TRFRET art	SRC1 TRFRET art	PPARg SRC1 recr	PPARg SRC2 recr
COc1cccc(C(=O)Nc2ccc(-c3nc4ccccc4o3)c(O)c2)c1	2264*	-4.8	.	.	2.7	8.7
COc1ccc(OC)c(NC(=O)CSc2nnc(-c3cccnc3)s2)c1	1585	6.1	1442	1752	3.5	9.7
COc1ccc(NC2=NC(=S)N(c3ccccc3C)C23CCCCC3)cc1	1465	6.1	.	.	1.3	1.8
O=C(NCC(=O)N1CCN(S(=O)(=O)c2cccs2)CC1)c1ccc(Cl)cc1	1374	4.0	1573	1544	-3.0	0.9
CCCCNC(=S)Nc1ccccc1Cc1ccccc1	1511	3.9	1605	1788	4.8	3.2
CCOC(=O)c1c(NC(=O)CSc2nnc(CNc3ccc(F)cc3)o2)sc(C(C)=O)c1C	1619	33.7*	.	.	9.9	13.2
Cc1cccc2nc(-c3ccccc3)nc(N3CCC(O)(c4ccc(Cl)cc4)CC3)c12	2045*	9.2	1816	2070	2.7	12.6
Cc1cs/c(=N/C(=S)Nc2ccccc2)n1C	1497	4.9	1745	1756	4.1	5.6
Cc1occc1C(=O)N/N=C/c1ccc(Br)s1	1634	7.1	1760	1992	22.2*	5.8
NC(=S)Nc1cccc2cc3ccccc3cc12	1632	15.9	.	.	13.7	22.3*
Cc1cccc(NC(=O)CSc2c3c(nc4ccccc24)CCC3)n1	1518	4.9	1583	1807	-2.8	6.6
CNC(=S)N1N=C(c2ccccc2)CC1c1ccc(OC)c(OC)c1 (stereo not given)	1694	7.0	1736	2320*	16.5	15.2
CC/C(C)=N/NC(=O)c1[nH]c2ccc(C)cc2c1-c1ccccc1	1988*	0.9	1693	2076	5.0	7.3
O=C(O)CCc1nn2c3ccccc3n(CC(=O)c3cccs3)c2nc1=O	1550	7.7	1699	1886	6.8	5.9
Cc1cc(C)cc(-n2c(C)cc(/C=N/NC(=O)c3ccncc3)c2C)c1	1986*	1.2	1610	2092	0.8	3.8
CN(C)c1ccc(N/C=C/C(=O)c2ccccc2)cc1	1663	20.8	.	.	8.7	12.8
O=C(Nc1ccncc1)c1ccc(-c2ccccc2)cc1	1551	4.6	1594	1996	1.4	-1.6
CC(=O)c1ccc(NC(=O)COC(=O)c2ccccc2N=Nc2ccc(N(C)C)cc2)cc1	1674	4.3	1886	2419*	8.8	9.0
O=C(O)CCc1ccc(-c2ccc(Cl)cc2)n1NC(=O)c1ccc(O)cc1	1720	4.5	1635	1780	-2.6	8.0
CCC1(c2ccc(F)cc2)NC(=O)N(CC(=O)Nc2ccc(-c3nc4ccc(C)cc4s3)cc2)C1=O (stereo not given)	1532	-1.6	2350*	1683	-2.6	-2.9
Cc1ccccc1CC1(CO)CCCN(C(=O)CCC(=O)c2ccccc2)C1 (stereo not given)	1534	-0.5	1671	2022	21.6*	-0.3
O=c1c2c3c(sc2ncn1/N=C/c1ccc([N+](=O)[O-])o1)CCCC3	1512	-3.8	.	.	8.1	-6.3
COc1ccc(/C(N)=N/OC(=O)CN(C)S(=O)(=O)c2ccccc2)cc1	1684	5.2	1502	1709	0.2	6.1
COc1cc(C#N)c(NC(=S)N2CCOCC2)cc1OC	2021*	5.9	1717	2063	17.3	11.8
COC(=O)c1cc(-c2ccc3c(c2)OCO3)nc2ccccc12	1616	-1.8	1427	1725	-1.3	-2.1
Cc1ncoc1C(=O)N1CCCC(C(=O)c2ccc(C(F)(F)F)cc2)C1 (stereo not given)	1703	-5.3	1603	1691	4.0	5.0
COc1ccc(NC(=O)COC(=O)c2cccc(S(=O)(=O)N(C)C)c2)cc1	1513	1.5	1754	2141	24.1*	-2.9
